Values without a mark were called inactive.
Tests used:
Test in all cases: log2 ratio of Biotin-Ahx-Ub-VS probe labelling (fragment/DMSO); higher = less target engagement (more negative = stronger competition), active = hit call of the paper (q ≤ 0.05, log2 ratio ≤ -1)
Conditions in all cases: compound concentration: 200 uM; treatment time: 3 h
USP19 = target: T1, USP19 (UniProt O94966)
T1 sequence (whole entry): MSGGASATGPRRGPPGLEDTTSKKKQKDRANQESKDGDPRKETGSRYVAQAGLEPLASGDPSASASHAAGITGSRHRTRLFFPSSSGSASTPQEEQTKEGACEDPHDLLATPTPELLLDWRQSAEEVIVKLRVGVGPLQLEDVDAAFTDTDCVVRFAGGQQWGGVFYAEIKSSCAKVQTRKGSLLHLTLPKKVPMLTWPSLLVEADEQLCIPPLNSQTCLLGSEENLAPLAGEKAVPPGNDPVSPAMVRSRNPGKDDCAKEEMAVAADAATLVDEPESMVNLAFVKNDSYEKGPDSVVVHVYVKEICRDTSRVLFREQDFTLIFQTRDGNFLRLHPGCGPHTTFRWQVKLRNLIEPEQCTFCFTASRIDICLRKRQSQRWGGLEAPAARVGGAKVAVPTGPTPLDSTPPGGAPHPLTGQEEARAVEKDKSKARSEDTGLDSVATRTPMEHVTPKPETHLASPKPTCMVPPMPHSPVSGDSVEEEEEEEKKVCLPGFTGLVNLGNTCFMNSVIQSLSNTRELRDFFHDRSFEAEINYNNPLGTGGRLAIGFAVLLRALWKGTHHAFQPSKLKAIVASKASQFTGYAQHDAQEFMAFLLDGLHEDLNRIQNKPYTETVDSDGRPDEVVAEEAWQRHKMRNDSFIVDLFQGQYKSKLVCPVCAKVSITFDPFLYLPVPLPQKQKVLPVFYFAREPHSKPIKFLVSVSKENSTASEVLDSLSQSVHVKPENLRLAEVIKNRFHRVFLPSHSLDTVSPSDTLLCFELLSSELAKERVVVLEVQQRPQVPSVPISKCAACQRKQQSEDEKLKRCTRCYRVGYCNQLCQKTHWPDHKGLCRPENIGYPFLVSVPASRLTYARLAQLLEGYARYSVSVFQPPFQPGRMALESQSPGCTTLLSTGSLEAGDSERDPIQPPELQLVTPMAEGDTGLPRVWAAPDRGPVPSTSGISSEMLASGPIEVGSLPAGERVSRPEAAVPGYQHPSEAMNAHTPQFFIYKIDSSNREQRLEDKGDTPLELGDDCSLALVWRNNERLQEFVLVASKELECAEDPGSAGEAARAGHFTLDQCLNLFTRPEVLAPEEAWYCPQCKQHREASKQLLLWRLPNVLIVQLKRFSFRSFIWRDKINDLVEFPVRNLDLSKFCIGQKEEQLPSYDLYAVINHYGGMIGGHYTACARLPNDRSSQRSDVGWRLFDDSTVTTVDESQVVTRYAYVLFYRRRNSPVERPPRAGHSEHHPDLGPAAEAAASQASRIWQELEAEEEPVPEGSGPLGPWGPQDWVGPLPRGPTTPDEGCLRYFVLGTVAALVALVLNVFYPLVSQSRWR
In short: (§1)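 Using Biotin-Ahx-Ub-VS at 0.5 µM final for 1 h, DUBs were labelled in HEK293T lysate (495 µg per sample) that had first been treated in triplicate with fragment at 200 µM or vehicle for 3 h. NeutrAvidin enrichment, LysC and trypsin digestion and diaPASEF LC-MS/MS followed. Spectronaut label-free quantities were global-median-normalised. Values are average log2 fragment/vehicle ratios by unpaired t-test, using proteins with ≥2 unique peptides.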

USP22 = target: T2, USP22 (UniProt Q9UPT9)
T2 sequence (whole entry): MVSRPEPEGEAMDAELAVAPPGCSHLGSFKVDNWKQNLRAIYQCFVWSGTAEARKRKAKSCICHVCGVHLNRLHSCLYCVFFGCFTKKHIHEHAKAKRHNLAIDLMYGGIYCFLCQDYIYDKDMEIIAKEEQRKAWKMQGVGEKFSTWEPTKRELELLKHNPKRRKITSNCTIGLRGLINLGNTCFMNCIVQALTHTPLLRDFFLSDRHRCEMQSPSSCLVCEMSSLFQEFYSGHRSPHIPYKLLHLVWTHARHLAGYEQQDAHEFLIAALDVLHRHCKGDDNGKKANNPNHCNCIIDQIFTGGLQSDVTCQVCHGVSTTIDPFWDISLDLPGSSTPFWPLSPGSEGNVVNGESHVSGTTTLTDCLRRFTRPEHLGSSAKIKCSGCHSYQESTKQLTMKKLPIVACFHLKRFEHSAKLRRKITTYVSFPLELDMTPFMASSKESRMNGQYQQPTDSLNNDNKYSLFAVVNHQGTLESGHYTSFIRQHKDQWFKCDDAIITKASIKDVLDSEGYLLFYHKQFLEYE
In short: as §1

USP24 = USP24 (UniProt Q9UPU5)
In short: as §1

USP25 = target: T3, USP25 (UniProt Q9UHP3)
T3 sequence (whole entry): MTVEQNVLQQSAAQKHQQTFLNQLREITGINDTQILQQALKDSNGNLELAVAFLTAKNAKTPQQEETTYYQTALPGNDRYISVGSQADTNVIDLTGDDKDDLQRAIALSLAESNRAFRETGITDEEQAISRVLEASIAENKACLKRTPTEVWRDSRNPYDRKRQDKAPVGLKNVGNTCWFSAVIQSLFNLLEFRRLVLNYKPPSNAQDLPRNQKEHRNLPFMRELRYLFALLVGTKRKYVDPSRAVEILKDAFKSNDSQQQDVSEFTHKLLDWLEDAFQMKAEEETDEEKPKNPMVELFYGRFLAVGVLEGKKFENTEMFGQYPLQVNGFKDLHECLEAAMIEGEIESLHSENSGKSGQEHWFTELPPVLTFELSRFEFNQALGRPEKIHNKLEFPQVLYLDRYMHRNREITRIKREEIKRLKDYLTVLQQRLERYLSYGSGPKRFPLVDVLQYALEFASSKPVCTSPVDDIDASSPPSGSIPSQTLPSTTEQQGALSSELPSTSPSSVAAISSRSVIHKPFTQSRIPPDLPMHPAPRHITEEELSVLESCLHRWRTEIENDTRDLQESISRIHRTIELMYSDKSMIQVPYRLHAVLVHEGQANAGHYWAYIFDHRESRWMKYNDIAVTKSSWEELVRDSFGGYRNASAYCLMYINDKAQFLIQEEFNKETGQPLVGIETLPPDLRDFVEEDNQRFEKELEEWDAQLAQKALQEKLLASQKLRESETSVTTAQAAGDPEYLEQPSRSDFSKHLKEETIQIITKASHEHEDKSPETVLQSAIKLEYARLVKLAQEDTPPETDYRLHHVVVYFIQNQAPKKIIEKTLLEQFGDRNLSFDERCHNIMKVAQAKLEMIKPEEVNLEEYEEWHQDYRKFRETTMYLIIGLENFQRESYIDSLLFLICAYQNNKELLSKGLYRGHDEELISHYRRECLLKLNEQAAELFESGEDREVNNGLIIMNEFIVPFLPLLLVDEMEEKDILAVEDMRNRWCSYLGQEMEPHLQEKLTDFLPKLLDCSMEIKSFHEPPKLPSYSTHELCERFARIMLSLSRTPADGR
In short: as §1

USP28 = target: T4, USP28 (UniProt Q96RU2)
T4 sequence (whole entry): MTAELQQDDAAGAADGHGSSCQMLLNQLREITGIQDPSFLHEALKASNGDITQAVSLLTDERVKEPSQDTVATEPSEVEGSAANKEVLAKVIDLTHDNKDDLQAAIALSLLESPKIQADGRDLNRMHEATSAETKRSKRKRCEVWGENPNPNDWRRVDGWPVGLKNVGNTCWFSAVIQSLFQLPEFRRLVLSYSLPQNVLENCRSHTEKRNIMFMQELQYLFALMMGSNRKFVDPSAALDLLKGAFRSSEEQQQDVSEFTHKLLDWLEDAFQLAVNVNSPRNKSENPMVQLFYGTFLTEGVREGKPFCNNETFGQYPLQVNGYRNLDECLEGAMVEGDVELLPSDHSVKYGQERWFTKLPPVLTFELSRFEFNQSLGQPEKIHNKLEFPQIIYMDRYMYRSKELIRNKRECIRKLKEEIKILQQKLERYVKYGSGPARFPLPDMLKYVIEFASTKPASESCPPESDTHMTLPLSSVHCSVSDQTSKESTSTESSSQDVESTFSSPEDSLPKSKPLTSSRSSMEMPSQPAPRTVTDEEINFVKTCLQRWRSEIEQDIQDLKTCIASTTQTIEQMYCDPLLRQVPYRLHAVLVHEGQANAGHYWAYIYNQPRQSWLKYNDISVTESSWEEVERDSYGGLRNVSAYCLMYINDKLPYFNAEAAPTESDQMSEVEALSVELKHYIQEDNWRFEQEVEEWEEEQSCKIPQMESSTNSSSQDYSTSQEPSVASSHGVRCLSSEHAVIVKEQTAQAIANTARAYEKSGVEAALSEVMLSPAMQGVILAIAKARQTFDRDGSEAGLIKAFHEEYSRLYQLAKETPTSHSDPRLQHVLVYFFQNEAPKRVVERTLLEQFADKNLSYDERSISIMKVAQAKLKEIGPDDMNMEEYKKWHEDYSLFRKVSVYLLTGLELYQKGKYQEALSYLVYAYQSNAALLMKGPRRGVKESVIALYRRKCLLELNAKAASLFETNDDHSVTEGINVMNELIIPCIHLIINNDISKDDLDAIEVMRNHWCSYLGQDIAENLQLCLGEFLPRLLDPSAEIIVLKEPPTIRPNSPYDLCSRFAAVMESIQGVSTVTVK
In short: as §1

USP24, sequence (Q9UPU5 whole entry): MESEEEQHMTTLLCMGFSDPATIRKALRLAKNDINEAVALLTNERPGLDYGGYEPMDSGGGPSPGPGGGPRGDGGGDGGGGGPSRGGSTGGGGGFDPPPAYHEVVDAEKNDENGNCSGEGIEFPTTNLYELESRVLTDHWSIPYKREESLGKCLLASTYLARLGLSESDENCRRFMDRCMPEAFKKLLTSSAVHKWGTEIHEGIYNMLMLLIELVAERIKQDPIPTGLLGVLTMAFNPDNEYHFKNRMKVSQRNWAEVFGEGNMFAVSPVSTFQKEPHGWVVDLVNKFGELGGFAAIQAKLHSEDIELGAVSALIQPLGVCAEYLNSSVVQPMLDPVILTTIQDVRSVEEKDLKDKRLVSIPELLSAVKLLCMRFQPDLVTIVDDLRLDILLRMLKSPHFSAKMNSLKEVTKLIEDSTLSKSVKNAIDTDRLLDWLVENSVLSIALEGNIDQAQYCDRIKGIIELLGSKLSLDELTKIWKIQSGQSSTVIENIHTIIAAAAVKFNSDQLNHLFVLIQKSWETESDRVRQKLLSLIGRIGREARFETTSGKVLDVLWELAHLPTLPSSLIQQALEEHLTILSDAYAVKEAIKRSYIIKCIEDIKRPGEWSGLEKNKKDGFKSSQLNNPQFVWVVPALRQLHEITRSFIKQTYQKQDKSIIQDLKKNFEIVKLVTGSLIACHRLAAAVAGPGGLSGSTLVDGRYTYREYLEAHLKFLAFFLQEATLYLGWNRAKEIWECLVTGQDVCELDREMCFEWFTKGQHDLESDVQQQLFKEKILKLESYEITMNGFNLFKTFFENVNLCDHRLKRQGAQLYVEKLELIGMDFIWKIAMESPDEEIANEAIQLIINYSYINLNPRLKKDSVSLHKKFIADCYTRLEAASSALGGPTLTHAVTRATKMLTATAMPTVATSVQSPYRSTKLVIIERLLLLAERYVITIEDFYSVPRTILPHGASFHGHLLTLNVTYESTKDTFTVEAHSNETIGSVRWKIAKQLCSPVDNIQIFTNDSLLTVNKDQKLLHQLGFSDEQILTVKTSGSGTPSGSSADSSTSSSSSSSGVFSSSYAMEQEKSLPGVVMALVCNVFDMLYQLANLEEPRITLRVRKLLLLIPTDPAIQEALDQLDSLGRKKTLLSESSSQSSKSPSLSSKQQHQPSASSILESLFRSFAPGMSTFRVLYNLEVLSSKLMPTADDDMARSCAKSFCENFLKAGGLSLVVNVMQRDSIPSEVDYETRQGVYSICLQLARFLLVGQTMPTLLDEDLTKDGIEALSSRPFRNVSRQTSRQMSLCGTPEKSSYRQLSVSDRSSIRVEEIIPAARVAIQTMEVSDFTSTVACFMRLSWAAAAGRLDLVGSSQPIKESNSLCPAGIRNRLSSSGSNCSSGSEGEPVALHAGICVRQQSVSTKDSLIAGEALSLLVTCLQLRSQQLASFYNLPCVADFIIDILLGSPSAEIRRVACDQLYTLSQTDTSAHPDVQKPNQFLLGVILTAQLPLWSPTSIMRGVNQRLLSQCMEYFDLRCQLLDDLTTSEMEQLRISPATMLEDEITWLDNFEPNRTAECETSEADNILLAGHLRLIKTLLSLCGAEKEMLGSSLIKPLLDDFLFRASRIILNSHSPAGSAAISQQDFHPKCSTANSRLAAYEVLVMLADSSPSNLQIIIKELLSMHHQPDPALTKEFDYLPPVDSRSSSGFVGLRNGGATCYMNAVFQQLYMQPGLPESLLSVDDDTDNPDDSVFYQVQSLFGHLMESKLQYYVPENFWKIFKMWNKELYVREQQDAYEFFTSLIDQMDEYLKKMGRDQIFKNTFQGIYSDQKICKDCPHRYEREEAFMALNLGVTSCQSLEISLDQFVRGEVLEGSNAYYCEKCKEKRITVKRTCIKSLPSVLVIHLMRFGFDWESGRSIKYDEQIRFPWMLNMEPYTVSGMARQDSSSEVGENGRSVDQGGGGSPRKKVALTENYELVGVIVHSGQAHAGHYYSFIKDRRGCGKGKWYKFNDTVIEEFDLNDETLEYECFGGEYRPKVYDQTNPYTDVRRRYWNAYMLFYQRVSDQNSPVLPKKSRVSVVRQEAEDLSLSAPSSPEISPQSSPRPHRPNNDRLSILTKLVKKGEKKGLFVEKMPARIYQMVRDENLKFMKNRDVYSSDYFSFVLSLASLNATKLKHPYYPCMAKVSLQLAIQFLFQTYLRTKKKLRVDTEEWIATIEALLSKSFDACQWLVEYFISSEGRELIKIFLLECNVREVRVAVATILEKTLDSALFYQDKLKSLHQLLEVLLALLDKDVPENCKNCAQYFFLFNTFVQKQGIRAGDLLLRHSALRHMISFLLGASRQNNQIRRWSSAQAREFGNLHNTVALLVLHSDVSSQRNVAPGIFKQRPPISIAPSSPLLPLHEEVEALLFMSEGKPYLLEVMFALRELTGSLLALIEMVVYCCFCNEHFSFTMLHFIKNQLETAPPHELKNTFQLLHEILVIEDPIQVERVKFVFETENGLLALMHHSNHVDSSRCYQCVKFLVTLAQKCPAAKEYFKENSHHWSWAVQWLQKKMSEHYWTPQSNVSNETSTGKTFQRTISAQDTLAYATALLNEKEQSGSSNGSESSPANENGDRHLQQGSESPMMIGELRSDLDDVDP

SMILES: CN(C(=O)CCl)c1nc2ccccc2s1
- log2 ratio of Biotin-Ahx-Ub-VS probe labelling (USP19): -0.126
- log2 ratio of Biotin-Ahx-Ub-VS probe labelling (USP22): -0.0338
- log2 ratio of Biotin-Ahx-Ub-VS probe labelling (USP24): -1.2 (active)
- log2 ratio of Biotin-Ahx-Ub-VS probe labelling (USP25): -0.235
- log2 ratio of Biotin-Ahx-Ub-VS probe labelling (USP28): -0.444
